From the supplement of paper PMC11732987, “Enantioselective OTUD7B fragment discovery through chemoproteomics screening and high-throughput optimisation” (Communications Chemistry, 2025)

Columns and labels:
Assay in all cases: log2 ratio of Biotin-Ahx-Ub-VS probe labelling (fragment/DMSO); higher = less target engagement (more negative = stronger competition), active = hit call of the paper (q ≤ 0.05, log2 ratio ≤ -1)
Conditions in all cases: compound concentration: 200 uM; treatment time: 3 h
OTUD6B = biological target: T1, OTUD6B (UniProt Q8N6M0)
T1 sequence (whole entry): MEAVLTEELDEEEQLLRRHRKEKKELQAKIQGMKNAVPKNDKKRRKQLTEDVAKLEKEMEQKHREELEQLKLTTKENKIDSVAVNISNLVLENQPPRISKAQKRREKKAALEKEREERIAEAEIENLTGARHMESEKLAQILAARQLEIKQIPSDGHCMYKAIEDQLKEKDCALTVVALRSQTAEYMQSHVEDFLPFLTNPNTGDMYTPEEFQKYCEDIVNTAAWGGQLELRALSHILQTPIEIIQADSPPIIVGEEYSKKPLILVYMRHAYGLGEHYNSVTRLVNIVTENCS
In short: (§1)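 Lysate from HEK293T cells, 495 µg per sample in Tris/CHAPS/IGEPAL buffer with protease inhibitors, was treated for 3 h in triplicate with fragment at 200 µM or vehicle. Biotin-Ahx-Ub-VS was next added at 0.5 µM final for 1 h. The labelled DUBs were enriched with NeutrAvidin, digested with LysC and trypsin, and run by diaPASEF LC-MS/MS, with values given as average log2 fragment/vehicle ratios by unpaired t-test on global-median-normalised Spectronaut quantities of proteins with ≥2 unique peptides.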

OTUD7B = biological target: T2, OTUD7B (UniProt Q6GQQ9)
T2 sequence (whole entry): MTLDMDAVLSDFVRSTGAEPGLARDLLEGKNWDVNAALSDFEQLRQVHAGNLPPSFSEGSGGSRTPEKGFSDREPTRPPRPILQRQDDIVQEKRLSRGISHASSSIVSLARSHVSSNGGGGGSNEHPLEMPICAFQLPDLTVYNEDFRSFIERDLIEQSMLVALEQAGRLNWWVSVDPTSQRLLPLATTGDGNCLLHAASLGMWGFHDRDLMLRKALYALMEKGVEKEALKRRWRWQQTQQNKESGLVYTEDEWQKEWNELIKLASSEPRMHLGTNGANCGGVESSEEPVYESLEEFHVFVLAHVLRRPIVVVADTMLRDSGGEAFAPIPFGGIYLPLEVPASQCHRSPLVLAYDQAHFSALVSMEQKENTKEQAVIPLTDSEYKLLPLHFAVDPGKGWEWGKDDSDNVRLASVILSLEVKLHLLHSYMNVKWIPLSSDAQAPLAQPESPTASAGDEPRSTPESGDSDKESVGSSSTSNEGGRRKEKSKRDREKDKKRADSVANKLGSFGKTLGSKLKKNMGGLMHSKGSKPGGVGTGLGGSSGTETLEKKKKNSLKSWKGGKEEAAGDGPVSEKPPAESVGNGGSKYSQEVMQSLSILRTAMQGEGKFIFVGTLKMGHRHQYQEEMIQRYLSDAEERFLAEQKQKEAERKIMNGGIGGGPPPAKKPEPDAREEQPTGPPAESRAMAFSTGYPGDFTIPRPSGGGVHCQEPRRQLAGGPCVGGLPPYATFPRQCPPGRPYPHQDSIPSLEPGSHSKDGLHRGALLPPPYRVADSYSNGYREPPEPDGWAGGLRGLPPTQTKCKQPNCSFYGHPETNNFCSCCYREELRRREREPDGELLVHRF
In short: as §1

PRPF8 = PRPF8 (UniProt Q6P2Q9)
In short: as §1

PSMD7 = biological target: T3, PSMD7 (UniProt P51665)
T3 sequence (whole entry): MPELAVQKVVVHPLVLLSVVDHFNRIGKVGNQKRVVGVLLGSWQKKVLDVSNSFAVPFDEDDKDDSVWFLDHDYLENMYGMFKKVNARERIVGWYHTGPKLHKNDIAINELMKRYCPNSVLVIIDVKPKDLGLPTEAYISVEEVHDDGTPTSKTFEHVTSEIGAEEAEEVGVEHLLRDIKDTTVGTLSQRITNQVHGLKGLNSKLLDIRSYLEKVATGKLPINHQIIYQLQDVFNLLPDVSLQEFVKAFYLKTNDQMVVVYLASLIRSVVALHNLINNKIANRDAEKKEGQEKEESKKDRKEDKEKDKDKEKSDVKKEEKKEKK
In short: as §1

UCHL1 = UCHL1 (UniProt P09936)
In short: as §1

UCHL3 = biological target: T4, UCHL3 (UniProt P15374)
T4 sequence (whole entry): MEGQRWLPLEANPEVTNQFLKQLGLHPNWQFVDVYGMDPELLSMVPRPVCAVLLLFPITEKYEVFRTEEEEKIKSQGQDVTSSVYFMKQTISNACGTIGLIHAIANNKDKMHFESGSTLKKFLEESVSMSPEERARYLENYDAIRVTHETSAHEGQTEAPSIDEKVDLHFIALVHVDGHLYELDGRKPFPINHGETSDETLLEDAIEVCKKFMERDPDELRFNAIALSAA
In short: as §1

UCHL5 = biological target: T5, UCHL5 (UniProt Q9Y5K5)
T5 sequence (whole entry): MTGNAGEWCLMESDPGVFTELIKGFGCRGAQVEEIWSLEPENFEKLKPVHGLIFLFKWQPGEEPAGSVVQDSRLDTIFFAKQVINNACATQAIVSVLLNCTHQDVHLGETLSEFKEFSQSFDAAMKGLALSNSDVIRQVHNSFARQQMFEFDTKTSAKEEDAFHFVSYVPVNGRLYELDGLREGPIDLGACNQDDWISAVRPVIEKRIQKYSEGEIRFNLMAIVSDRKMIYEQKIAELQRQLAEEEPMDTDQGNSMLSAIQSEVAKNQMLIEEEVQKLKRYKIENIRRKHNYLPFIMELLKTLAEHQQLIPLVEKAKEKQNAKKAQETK
In short: as §1

USP10 = USP10 (UniProt Q14694)
In short: as §1

USP15 = biological target: T6, USP15 (UniProt Q9Y4E8)
T6 sequence (whole entry): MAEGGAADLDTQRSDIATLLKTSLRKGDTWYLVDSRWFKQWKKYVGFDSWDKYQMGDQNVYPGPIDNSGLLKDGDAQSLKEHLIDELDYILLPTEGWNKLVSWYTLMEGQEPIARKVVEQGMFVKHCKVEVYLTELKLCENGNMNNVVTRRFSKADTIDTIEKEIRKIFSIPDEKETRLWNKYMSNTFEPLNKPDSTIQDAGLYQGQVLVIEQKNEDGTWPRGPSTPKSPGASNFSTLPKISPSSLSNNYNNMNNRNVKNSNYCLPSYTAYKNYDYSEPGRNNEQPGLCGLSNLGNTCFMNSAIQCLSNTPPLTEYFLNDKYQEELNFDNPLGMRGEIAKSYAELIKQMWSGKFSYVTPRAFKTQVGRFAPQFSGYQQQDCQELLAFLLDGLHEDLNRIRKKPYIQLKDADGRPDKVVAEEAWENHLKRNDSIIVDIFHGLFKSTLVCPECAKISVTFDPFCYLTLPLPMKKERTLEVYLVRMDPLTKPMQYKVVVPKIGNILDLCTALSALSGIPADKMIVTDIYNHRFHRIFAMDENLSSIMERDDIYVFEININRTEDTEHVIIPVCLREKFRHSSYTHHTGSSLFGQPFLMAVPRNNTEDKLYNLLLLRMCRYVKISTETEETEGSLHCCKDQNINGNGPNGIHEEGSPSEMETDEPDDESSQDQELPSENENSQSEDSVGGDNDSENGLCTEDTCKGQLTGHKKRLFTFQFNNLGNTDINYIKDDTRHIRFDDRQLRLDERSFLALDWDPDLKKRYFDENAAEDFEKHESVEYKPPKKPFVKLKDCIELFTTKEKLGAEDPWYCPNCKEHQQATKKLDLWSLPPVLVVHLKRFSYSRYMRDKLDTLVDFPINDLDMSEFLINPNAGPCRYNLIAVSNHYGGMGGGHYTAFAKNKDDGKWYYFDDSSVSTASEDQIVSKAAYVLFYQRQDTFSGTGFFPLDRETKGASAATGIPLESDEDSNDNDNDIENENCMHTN
In short: as §1

USP16 = USP16 (UniProt Q9Y5T5)
In short: as §1

Measured: log2 ratio of Biotin-Ahx-Ub-VS probe labelling

Chain of USP16 (Q9Y5T5 whole entry, looked up): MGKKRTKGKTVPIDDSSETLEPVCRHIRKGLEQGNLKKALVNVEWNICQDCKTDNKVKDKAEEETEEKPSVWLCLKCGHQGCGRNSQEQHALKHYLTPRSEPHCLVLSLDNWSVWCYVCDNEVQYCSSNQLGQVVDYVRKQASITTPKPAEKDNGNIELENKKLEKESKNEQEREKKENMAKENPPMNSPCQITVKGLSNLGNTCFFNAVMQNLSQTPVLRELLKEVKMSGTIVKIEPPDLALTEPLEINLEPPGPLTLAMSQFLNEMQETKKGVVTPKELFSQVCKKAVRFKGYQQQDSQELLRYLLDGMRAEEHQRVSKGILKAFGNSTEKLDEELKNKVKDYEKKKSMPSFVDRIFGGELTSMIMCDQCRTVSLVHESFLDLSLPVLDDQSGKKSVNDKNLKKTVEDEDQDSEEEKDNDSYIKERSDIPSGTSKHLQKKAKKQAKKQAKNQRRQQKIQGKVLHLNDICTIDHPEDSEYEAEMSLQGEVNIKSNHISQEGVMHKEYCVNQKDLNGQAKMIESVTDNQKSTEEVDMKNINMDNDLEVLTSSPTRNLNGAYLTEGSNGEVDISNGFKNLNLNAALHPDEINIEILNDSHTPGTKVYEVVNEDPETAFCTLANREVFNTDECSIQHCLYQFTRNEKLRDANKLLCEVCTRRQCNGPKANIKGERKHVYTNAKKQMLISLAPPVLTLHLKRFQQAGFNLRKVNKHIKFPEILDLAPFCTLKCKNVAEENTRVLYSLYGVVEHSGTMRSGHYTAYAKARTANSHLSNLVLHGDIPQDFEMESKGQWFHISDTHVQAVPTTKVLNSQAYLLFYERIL
Chain of USP10 (Q14694 whole entry): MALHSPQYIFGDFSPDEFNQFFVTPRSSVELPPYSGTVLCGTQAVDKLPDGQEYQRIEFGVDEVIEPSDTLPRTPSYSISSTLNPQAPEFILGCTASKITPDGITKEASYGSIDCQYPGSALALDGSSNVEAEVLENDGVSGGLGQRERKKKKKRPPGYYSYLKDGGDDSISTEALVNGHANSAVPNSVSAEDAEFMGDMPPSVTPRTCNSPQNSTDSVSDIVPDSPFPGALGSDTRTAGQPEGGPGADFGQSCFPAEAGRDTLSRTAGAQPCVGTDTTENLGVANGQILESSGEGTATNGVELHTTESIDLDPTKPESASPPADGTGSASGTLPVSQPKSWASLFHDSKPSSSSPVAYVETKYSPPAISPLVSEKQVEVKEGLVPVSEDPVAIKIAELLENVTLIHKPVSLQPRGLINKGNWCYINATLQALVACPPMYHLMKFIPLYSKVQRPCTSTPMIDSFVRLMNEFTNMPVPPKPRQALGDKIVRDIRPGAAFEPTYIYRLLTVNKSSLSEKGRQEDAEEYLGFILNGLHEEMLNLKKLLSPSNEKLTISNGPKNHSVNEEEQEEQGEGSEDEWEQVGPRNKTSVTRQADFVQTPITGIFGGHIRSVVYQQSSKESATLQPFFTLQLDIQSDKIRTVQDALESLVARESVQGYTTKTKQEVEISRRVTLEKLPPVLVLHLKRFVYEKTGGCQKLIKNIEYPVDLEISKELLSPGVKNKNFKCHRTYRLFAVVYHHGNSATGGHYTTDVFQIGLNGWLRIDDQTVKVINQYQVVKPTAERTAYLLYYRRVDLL
Chain of UCHL1 (P09936 whole entry, looked up): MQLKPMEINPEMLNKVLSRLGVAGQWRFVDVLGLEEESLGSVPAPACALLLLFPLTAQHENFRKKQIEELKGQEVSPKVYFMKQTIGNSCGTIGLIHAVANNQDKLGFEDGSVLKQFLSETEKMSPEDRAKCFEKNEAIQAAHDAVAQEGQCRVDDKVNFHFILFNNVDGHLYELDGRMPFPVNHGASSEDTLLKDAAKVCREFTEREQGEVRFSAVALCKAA

O=C(CCl)Nc1cccc(NC(=O)c2ccccc2)c1
active: UCHL1 -1.07
inactive: OTUD6B 0.292 | OTUD7B -0.595 | PRPF8 0.0439 | PSMD7 0.102 | UCHL3 -0.427 | UCHL5 0.221 | USP10 -0.0488 | USP15 -0.0163 | USP16 0.163
